Measurements as given in PubChem BioAssay (Tox21).
Results filed as inconclusive are left out. Active and inactive are the calls of the source. Unless noted, calls follow the shape of the dose curve; as a rule, active = well fitted curve in the direction sought with a large enough effect in the repeat runs; inconclusive = weak or mixed curves; inactive = no such curve, though single readings can be large; an effect the other way counts as inactive or inconclusive.

Tests used:
[1] = qHTS assay to identify small molecule agonists of the peroxisome proliferator-activated receptor delta (PPARd) signaling pathway - cell viability counter screen (AID 743211); settings: PPARd-bla HEK293H viability, CellTiter-Glo luminescence, 17 h; series mostly up to 62.6 µM; also: nearly all actives have a fitted effect of over 55% in size; also: potency is read from the fitted curve at half-maximal effect
Summary of the method: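 HEK293H PPARd-bla, 3000 cells/well; 5 h preincubation 37C/5% CO2; cpd in DMSO, 17 h 37C; B/G FRET substrate 2 h RT; CellTiter-Glo 30 min RT, luminescence.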

[2] = qHTS assay to identify small molecule antagonists of the peroxisome proliferator-activated receptor delta (PPARd) signaling pathway - cell viability counter screen (AID 743213); settings: PPARd-bla HEK293H viability, CellTiter-Glo luminescence, 17 h; series mostly up to 62 µM; also: nearly all actives have a fitted effect of over 50% in size; also: potency is read from the fitted curve at half-maximal effect
Summary of the method: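 Same-well viability: cells pre-incubated 5 h, dosed with compound plus 300 nM L165041, kept 17 h at 37 C, FRET substrate 2 h RT, then CellTiter-Glo 30 min RT and luminescence.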

[3] = qHTS assay to identify small molecule agonists of the farnesoid-X-receptor (FXR) signaling pathway - cell viability counter screen (AID 743218); settings: FXR-bla HEK293T viability, CellTiter-Glo luminescence, 16 h; series mostly up to 62.6 µM; also: nearly all actives have a fitted effect of over 45% in size; also: potency is read from the fitted curve at half-maximal effect
Summary of the method: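 FXR-UAS-bla HEK 293T cells, plated 5 h at 37 C, were exposed to compounds for 16 h at 37 C. CellTiter-Glo was then added to the same wells as the bla readout; luminescence read after 30 min at room temperature.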

[4] = qHTS assay to identify small molecule antagonists of the farnesoid-X-receptor (FXR) signaling pathway - cell viability counter screen (AID 743221; active = well fitted cell-killing curve with a large enough effect in the repeat runs, not every such curve was filed as active; also: nearly all actives have a fitted effect of over 50% in size; also: potency is read from the fitted curve at half-maximal effect); settings: FXR-bla HEK293T viability, CellTiter-Glo luminescence, 16 h; series mostly up to 62.6 µM
Summary of the method: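 Luminescence from CellTiter-Glo measures cytotoxicity in GeneBLAzer FXR-UAS-bla HEK 293T cells. Cells were exposed to compounds with 50 uM chenodeoxycholic acid (final) for 16 h at 37 C, in wells also used for the reporter readout.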

[5] = biological target: Vitamin D3 receptor (Homo sapiens) (UniProt P11473); assay: qHTS assay to identify small molecule agonists of the vitamin D receptor (VDR) signaling pathway (AID 743222; calls by dose curve); settings: HEK293T VDR-UAS-bla, beta-lactamase FRET ratio, 16 h; series mostly up to 63.5 µM
Summary of the method: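 VDR-bla cells were plated 4 h at 37C/5% CO2, then exposed to compounds in DMSO for 16 h. After LiveBLAzer B/G FRET substrate addition and 2 h at room temperature, beta-lactamase reporter fluorescence was read.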

[6] = biological target: Vitamin D3 receptor (Homo sapiens) (UniProt P11473); assay: qHTS assay to identify small molecule antagonists of the vitamin D receptor (VDR) signaling pathway (AID 743223; active = well fitted inhibition curve with a large enough effect in the signal ratio in the repeat runs, not every such curve was filed as active; the % refers to the signal ratio; also: potency is read from the fitted curve at half-maximal effect); settings: VDR-UAS-bla HEK293T, beta-lactamase FRET ratio, 16 h; series mostly up to 61 µM
Summary of the method: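 Antagonist mode uses 1alpha,25-dihydroxyvitamin D3 at 3 nM final as stimulus. VDR-bla cells receive compounds in DMSO, incubate 16 h at 37C, then a beta-lactamase FRET substrate for 2 h at room temperature before fluorescence measurement.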

[7] = biological target: Bile acid receptor (Homo sapiens) (UniProt Q96RI1); assay: qHTS assay to identify small molecule agonists of the farnesoid-X-receptor (FXR) signaling pathway (AID 743220; active = well fitted activation curve with a large enough effect in the signal ratio in the repeat runs, not every such curve was filed as active; the % refers to the signal ratio); settings: HEK293T FXR-UAS-bla, beta-lactamase FRET ratio, 16 h; series mostly up to 62.6 µM
Summary of the method: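 Beta-lactamase reporter under UAS control in GeneBLAzer FXR HEK 293T cells (5000/well) measured with LiveBLAzer FRET substrate after 2 h at room temperature. Compound exposure lasted 16 h at 37C.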

[8] = biological target: Bile acid receptor (Homo sapiens) (UniProt Q96RI1); assay: qHTS assay to identify small molecule antagonists of the farnesoid-X-receptor (FXR) signaling pathway (AID 743217; active = well fitted inhibition curve with a large enough effect in the signal ratio in the repeat runs, not every such curve was filed as active; the % refers to the signal ratio); settings: HEK293T FXR-UAS-bla, beta-lactamase ratio, CDCA-stimulated, 16 h; series mostly up to 62.6 µM
Summary of the method: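 FXR-UAS-bla HEK 293T cells pre-incubated 5 h at 37 °C, then exposed to compounds with chenodeoxycholic acid (50 uM final) for 16 h at 37 °C. Beta-lactamase reporter read by LiveBLAzer B/G FRET substrate fluorescence after 2 h at room temperature.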

[9] = biological target: Peroxisome proliferator-activated receptor delta (Homo sapiens) (UniProt Q03181); assay: qHTS assay to identify small molecule agonists of the peroxisome proliferator-activated receptor delta (PPARd) signaling pathway (AID 743212; calls by dose curve); settings: HEK293H PPARd-UAS-bla, beta-lactamase FRET ratio, 17 h; series mostly up to 62.6 µM
Summary of the method: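 Quantitative high-throughput agonist screen in a HEK293H beta-lactamase reporter line under UAS control. Compounds in DMSO, at 37 C. Fluorescence read after 2 h with FRET substrate at room temperature.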

[10] = biological target: Peroxisome proliferator-activated receptor delta (Homo sapiens) (UniProt Q03181); assay: qHTS assay to identify small molecule antagonists of the peroxisome proliferator-activated receptor delta (PPARd) signaling pathway (AID 743215; active = well fitted inhibition curve with a large enough effect in the signal ratio in the repeat runs, not every such curve was filed as active; the % refers to the signal ratio;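 also: cells stimulated with agonist L165041 at 300 nM final during compound exposure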); settings: HEK293H PPARd-UAS-bla, beta-lactamase FRET ratio, antagonist, 17 h; series mostly up to 62 µM
Summary of the method: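 PPARd UAS-bla HEK293H cells were pre-incubated 5 h at 37 C, then given test compounds in DMSO plus agonist L165041 (300 nM final). After 17 h at 37 C, beta-lactamase FRET substrate was added; fluorescence read after 2 h at room temperature.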
% is scaled to controls: 0 for no effect and ±100 for the full control effect.

Bile acid receptor (Homo sapiens), sequence (Q96RI1 whole entry, looked up): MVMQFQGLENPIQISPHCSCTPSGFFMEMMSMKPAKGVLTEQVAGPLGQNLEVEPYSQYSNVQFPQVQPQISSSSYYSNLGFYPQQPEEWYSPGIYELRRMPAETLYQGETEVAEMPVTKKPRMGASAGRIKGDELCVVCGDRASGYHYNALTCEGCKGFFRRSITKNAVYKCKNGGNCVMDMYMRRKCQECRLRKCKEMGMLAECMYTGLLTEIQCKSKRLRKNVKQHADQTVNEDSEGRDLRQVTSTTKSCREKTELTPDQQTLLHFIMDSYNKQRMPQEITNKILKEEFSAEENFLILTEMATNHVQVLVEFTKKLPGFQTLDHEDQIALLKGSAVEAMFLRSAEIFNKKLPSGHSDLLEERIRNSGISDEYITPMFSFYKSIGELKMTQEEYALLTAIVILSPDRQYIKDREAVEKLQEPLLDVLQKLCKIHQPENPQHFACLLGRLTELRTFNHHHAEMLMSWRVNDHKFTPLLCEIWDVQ
Peroxisome proliferator-activated receptor delta (Homo sapiens), sequence (Q03181 whole entry, looked up): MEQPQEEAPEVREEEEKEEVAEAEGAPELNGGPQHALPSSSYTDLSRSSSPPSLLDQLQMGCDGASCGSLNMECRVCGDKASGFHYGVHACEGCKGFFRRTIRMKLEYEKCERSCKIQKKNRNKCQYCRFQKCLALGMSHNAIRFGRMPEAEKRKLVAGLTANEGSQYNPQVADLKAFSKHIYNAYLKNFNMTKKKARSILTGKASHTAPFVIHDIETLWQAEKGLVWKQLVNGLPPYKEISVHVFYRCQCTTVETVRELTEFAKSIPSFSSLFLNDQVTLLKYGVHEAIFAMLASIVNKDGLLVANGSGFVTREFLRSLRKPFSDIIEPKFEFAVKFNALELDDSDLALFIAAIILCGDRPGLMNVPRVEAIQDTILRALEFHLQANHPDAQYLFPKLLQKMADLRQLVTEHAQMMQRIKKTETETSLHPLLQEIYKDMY
Vitamin D3 receptor (Homo sapiens), sequence (P11473 whole entry, looked up): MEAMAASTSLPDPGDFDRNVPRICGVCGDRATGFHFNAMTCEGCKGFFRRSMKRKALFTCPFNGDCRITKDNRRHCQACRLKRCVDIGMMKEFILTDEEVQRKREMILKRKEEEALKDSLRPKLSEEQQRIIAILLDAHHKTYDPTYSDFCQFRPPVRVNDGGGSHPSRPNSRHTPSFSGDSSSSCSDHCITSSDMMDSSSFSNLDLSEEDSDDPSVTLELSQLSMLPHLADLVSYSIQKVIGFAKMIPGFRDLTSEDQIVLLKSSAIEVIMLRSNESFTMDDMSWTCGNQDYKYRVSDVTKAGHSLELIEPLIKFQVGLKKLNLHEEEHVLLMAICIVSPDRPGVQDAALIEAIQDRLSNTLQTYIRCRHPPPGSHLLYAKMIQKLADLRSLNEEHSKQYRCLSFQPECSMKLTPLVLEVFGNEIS

CN1CCC[C@@H]1c1cccnc1
inactive: Potency [1] | Potency [2] | Potency [3] | Potency [4] | outcome [5] | Potency [6]

O=C1[C@H](CC[C@H](O)c2ccc(F)cc2)[C@@H](c2ccc(O)cc2)N1c1ccc(F)cc1
inactive: Potency [1] | Potency [2] | Potency [3] | Potency [4] | outcome [5] | Potency [6]

CCN(CC)C(C)CN1c2ccccc2Sc2ccccc21 (stereo not drawn)
inactive: Potency [1] | Potency [2] | Potency [3] | Potency [4] | outcome [5] | Potency [6]

O=C(O)C1CCC(C(=O)O)CC1 (stereo not drawn)
inactive: Potency [1] | Potency [2] | Potency [3] | outcome [7] | outcome [5] | Potency [6]

CC(C)NCC(O)c1cc(O)cc(O)c1 (stereo not drawn)
inactive: Potency [1] | Potency [2] | Potency [3] | Potency [4] | outcome [5] | Potency [6]

CCCCCCCCCCCCCCCCCBr
inactive: Potency [1] | Potency [2] | outcome [8] | Potency [3] | outcome [7] | outcome [5] | Potency [6]

O=C(O)/C=C/c1cnc[nH]1
inactive: Potency [1] | Potency [2] | Potency [3] | Potency [4] | outcome [5] | Potency [6]

NC(N)=N/N=C/c1c(Cl)cccc1Cl
inactive: Potency [1] | Potency [2] | Potency [3] | Potency [4] | Potency [6]

O=S(=O)(O)c1ccc(O)c2ncccc12
inactive: Potency [1] | Potency [2] | outcome [8] | outcome [7] | Potency [4] | outcome [5]

CC(C)(C)c1cc(CO)cc(C(C)(C)C)c1O
inactive: Potency [1] | Potency [2] | Potency [3] | outcome [7] | outcome [5] | Potency [6]

CC1=CCC(C(C)C)C=C1 (stereo not drawn)
inactive: Potency [1] | Potency [2] | Potency [3] | Potency [4]

COc1ccc(C(C)=O)cc1
inactive: Potency [2] | Potency [4] | Potency [6]

CCN(CCO)CCCC(C)Nc1ccnc2cc(Cl)ccc12 (stereo not drawn)
inactive: activity change, negative = cytotoxicity [1] 9.74% [at 5.95 µM] | viability change, negative = cytotoxic [3] -0.758% [at 5.95 µM] | activity change, negative = cytotoxicity [4] 10.2% [at 5.95 µM] | activation [5] 9.25% [at 6.01 µM] | activity change, negative = inhibition [6] -3.93% [at 6.95 µM]

Oc1ccc(Cc2ccccc2)cc1
inactive: outcome [9] | Potency [2] | outcome [10] | Potency [3] | Potency [4] | outcome [5]

CC(=O)SCc1ccco1
inactive: outcome [9] | Potency [2] | outcome [10] | Potency [3] | outcome [7] | Potency [4] | outcome [5] | Potency [6]

CCCCCCCCCCCCC(=O)O
inactive: Potency [2]

CN(C)C/C=C(/c1ccc(Br)cc1)c1cccnc1
inactive: Potency [2] | Potency [3] | Potency [4] | outcome [5] | Potency [6]

CN(c1nccc(=O)[nH]1)C1CCN(c2nc3ccccc3n2Cc2ccc(F)cc2)CC1
inactive: Potency [3] | Potency [4] | outcome [5]

C=CC(=O)OCC(C)OCC(C)OCC(C)OC(=O)C=C (stereo not drawn)
inactive: Potency [4]
active: Potency [1] 49 µM

CCCCCC(CO)CCC (stereo not drawn)
inactive: Potency [1] | outcome [10] | Potency [3] | outcome [5] | Potency [6]

O=S1(=O)c2cccc3cccc(c23)N1CCCN1CCN(c2ccc(F)cc2)CC1
inactive: Potency [2] | outcome [8] | Potency [3] | outcome [7] | Potency [4] | outcome [5] | Potency [6]

CC(C)NCC(O)COc1ccc(CC(N)=O)cc1 (stereo not drawn)
inactive: Potency [1] | Potency [2] | Potency [4] | outcome [5] | Potency [6]

O=C(CCN1CCN2CCCC2C1)N1c2ccccc2Sc2ccc(Cl)cc21 (stereo not drawn)
inactive: Potency [1] | Potency [4] | outcome [5] | Potency [6]

C[C@H](CCC(=O)O)[C@H]1CC[C@H]2[C@@H]3[C@H](O)C[C@@H]4C[C@H](O)CC[C@]4(C)[C@H]3CC[C@]12C
inactive: Potency [1] | Potency [3] | Potency [4]

S=C(S)NCCNC(=S)S
inactive: Potency [1] | Potency [2] | Potency [4] | outcome [5]

O=C=NC1CCC(CC2CCC(N=C=O)CC2)CC1 (stereo not drawn)
inactive: outcome [9] | Potency [2] | outcome [5] | Potency [6]

CN(C)CC[C@@H](c1ccc(Br)cc1)c1ccccn1
inactive: outcome [9] | Potency [2] | outcome [8] | Potency [3] | outcome [7]

COCCCCCCCCOCCC[Si](C)(O[Si](C)(C)C)O[Si](C)(C)C
inactive: outcome [9] | outcome [8] | Potency [4] | outcome [5] | Potency [6]
active: Potency [2] 15.5 µM

Cc1ccc(O)c([C@H](CCN(C(C)C)C(C)C)c2ccccc2)c1
inactive: outcome [9] | outcome [10] | Potency [3] | Potency [4] | outcome [5] | Potency [6]

C=Cc1c(C)c2cc3[nH]c(cc4nc(cc5nc(cc1[nH]2)C(C)=C5CCC(=O)O)C(CCC(=O)O)=C4C)c(C)c3C=C
inactive: outcome [9] | Potency [2] | Potency [3] | Potency [4] | outcome [5]

CCCCCOC(=O)c1ccc(O)cc1
inactive: outcome [9] | Potency [2] | outcome [10] | outcome [7] | Potency [4] | outcome [5]

CCCCc1cc2ccccc2c(OCCN(C)C)n1
inactive: outcome [9] | Potency [2] | outcome [10] | outcome [8] | Potency [3] | outcome [7] | Potency [4] | outcome [5] | Potency [6]

CCCCCOC(=O)COc1cc(N2C(=O)C3=C(CCCC3)C2=O)c(F)cc1Cl
inactive: Potency [1] | Potency [2] | Potency [4] | outcome [5] | Potency [6]

CC[C@@H]1C[C@H](N(Cc2cc(C(F)(F)F)cc(C(F)(F)F)c2)C(C)=O)c2cc(C(F)(F)F)ccc2N1C(=O)OC(C)C
inactive: Potency [1] | outcome [10] | Potency [3] | Potency [4] | outcome [5] | Potency [6]

CCCCCC/C=C/C=O
inactive: outcome [9] | Potency [3] | Potency [4]

COc1ccc(OC)c(OC)c1
inactive: Potency [2] | outcome [8] | Potency [3] | outcome [7] | Potency [4] | outcome [5] | Potency [6]

O=C(O)Cc1cc(I)c(Oc2ccc(O)c(I)c2)c(I)c1
active: Potency [4] 54.9 µM
inactive: Potency [1] | Potency [2]

CNCC[C@@H](Oc1ccccc1C)c1ccccc1
inactive: Potency [2] | outcome [10] | Potency [3] | Potency [4] | outcome [5] | Potency [6]

CN(C)CCCOc1nn(Cc2ccccc2)c2ccccc12
inactive: outcome [9] | Potency [3] | Potency [4]

CCN(CC)CCOc1ccc2c(c1)C(=O)c1cc(OCCN(CC)CC)ccc1-2
active: Potency [3] 21.1 µM | Potency [4] 26.6 µM | Potency [6] 21.3 µM
inactive: outcome [9] | outcome [5]

CC(C)(C)c1cc(O)c(C(C)(C)C)cc1O
inactive: outcome [9] | Potency [2] | Potency [3] | Potency [4] | outcome [5] | Potency [6]

CN1CCN(C2=Nc3cc(Cl)ccc3Nc3ccccc32)CC1
inactive: outcome [8] | Potency [3] | outcome [7]

CN1CCC(=C2c3ccccc3C=Cc3ccccc32)CC1
inactive: outcome [7] | Potency [4] | outcome [5] | Potency [6]

CCOC(=O)C1=NN(c2ccccc2)C(=O)C1
inactive: outcome [9] | Potency [2] | outcome [10] | outcome [8] | Potency [3] | outcome [7] | Potency [4] | outcome [5] | Potency [6]

CN(C)CC/C=C1\c2ccccc2COc2ccccc21
active: Potency [1] 26.6 µM
inactive: outcome [8] | outcome [7] | outcome [5] | Potency [6]

C=C(C)C(=O)OC(C)C
inactive: Potency [1] | Potency [2] | outcome [5] | Potency [6]

O=C(O)c1cn(C2CC2)c2cc(Cl)c(F)cc2c1=O
inactive: Potency [1] | Potency [2] | Potency [4] | outcome [5] | Potency [6]

N#Cc1cc2ccccc2c2ccccc12
inactive: outcome [9] | Potency [2] | outcome [10] | outcome [8] | Potency [3] | outcome [7] | Potency [4] | outcome [5] | Potency [6]

CCCCOc1ccc(CC(=O)NO)cc1
inactive: outcome [10] | Potency [6]

CN1CCC(=C2c3ccccc3CCc3sccc32)CC1
inactive: outcome [9] | outcome [7]
